Mcl1-Noxa inh: Mcl-1/Noxa binding inhibitors, primary screen, biochemical, TR-FRET, 1536-well. Induced myeloid leukemia cell differentiation protein Mcl-1 (Homo sapiens), Q07820. TR-FRET Mcl-1/Noxa peptide binding, 2 h. inhibition, % at 21.7 µM. 1.5% of 220,000 active. AID 1022, 2008;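 active means compounds that cut the protein-peptide binding signal by more than 50% relative to plate controls in a single-dose test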;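 further: His-tagged Mcl-1 with rhodamine Noxa BH3 peptide and terbium anti-His antibody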
TLR9-MyD88 block: inhibitors of TLR9-MyD88 association in cells, primary screen, cell-based, CHO, BLA complementation, fluorescence; Toll-like receptor 9 (Homo sapiens) + Myeloid differentiation primary response protein …; CCF4 FRET ratio; inhibition, % at 4.98 µM; 0.21% of 340,000 active; AID 504734, 2011;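 active means inhibition above the mean over all tested compounds plus 3 SD, cut at about 21% in these data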
Mcl1 Bid PPI: Mcl-1/Bid binding inhibitors, primary screen, biochemical, TR-FRET, 1536-well; TR-FRET Mcl-1/Bid-Dy647 peptide binding; inhibition, % at 21.7 µM; 0.97% of 220,000 active;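 active means compounds that cut the binding signal by more than half at the single screening dose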;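 further: His-tagged Mcl-1 with europium anti-His antibody binding Bid BH3 peptide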
TLR4 MyD88 comp: inhibitors of TLR4-MyD88 association in cells, primary screen, cell-based, HeLa CL3-4, BLA complementation, FRET ratio; Toll-like receptor 4 (Homo sapiens) + Myeloid differentiation primary response protein …; HeLa CL3-4 TLR4/MyD88 BLA complementation; inhibition, % at 8.4 µM; 0.18% of 200,000 active; AID 861, 2007; in the data active means inhibition above about 25%
Mcl-1 Bim block: inhibitors of Bim peptide binding to Mcl-1, primary screen, biochemical, bead-based flow cytometry, multiplex; Induced myeloid leukemia cell differentiation protein Mcl-1 (Homo sapiens), Q07820; Bim peptide-Mcl-1 binding; inhibition, % at 10 µM; 0.1% of 190,000 active; AID 1009, 2008; in the data active means inhibition above about 40%
NOD2 RIPK2 PPI: NOD2-RIPK2 binding disruptors in cells, primary screen, fluorescence, CHO cells, BLA complementation; inhibition, % at 4.98 µM; Receptor-interacting serine/threonine-protein kinase 2 (Homo sapiens), O43353; CCF4 ratio; AID 624267, 2012; 0.38% of 360,000 active; in the data active means inhibition above about 21%
Numbers stand for hits; i = inactive; nt = not tested or not shown. Only some compounds are listed: those with a hit (about 1.8% of all), similar ones and a draw of the others.

SMILES | Mcl1-Noxa inh | TLR9-MyD88 block | Mcl1 Bid PPI | TLR4 MyD88 comp | Mcl-1 Bim block | NOD2 RIPK2 PPI
CCNC(=O)COC(=O)c1cc(-c2ccco2)nc2ccccc12 | 81.4 | i | i | nt | nt | i
CCCCN(C=O)c1c(CC)nc2ccc(C(=O)NCCCN3CCCC3=O)cn12 | nt | nt | nt | nt | nt | i
O=C(O)CC(C(=O)O)N1C(=O)/C(=C/C=C/c2ccco2)SC1=S (stereo not drawn) | 85 | i | i | nt | nt | i
Cc1ccc2nc(/C(C#N)=C\c3ccc(N4CCCCC4)c([N+](=O)[O-])c3)[nH]c2c1 | 58 | i | i | i | i | i
COCCn1c(=NC(=O)/C=C/c2ccccc2Cl)sc2cc(NC(C)=O)ccc21 | i | i | i | i | i | i
NS(=O)(=O)c1cccc(NC(=O)COC(=O)Cc2n[nH]c(=O)c3ccccc23)c1 | nt | i | nt | nt | nt | i
CC1CN(Cc2ccccc2Cl)CC(C)O1 (stereo not drawn) | i | i | 51 | i | i | i
CC1C(=O)NN=C1C(=O)N/N=C\c1ccc(O)cc1O (stereo not drawn) | 74 | i | i | i | i | i
O=C(N/N=C/c1cccc(F)c1)c1c(O)c2ccccc2[nH]c1=O | 64 | i | 51 | i | i | i
COc1cc(CC2COC(c3ccc(O)c(OC)c3)C2COC(C)=O)ccc1O (stereo not drawn) | 70 | i | i | nt | nt | i
CCOc1cccc(C(=O)Nc2ccc(N3CCCC3)cc2)c1 | nt | i | nt | nt | nt | i
CCOc1ccc(/C=C/C(=O)Nc2ccc(N3CCOCC3)cc2)cc1 | i | i | 101 | i | i | i
Cc1ccc(/C=C2/SC(=S)N(c3ccc(S(=O)(=O)Nc4nccs4)cc3)C2=O)cc1 | 56.3 | i | i | nt | nt | i
CN(C)c1ccc(NC(=O)Cn2ncn3c(cc4ccccc43)c2=O)cc1 | 76 | i | i | i | i | i
NC(=O)C1CCCN(C(=O)c2cccc(S(=O)(=O)N3CCCCCC3)c2)C1 (stereo not drawn) | nt | i | nt | nt | nt | i
CC(CC1C(C#N)=C(N)OC2=C1C(=O)CCC2)c1ccccc1 (stereo not drawn) | i | i | 60 | i | i | i
COc1cc(/C=C2/C(=O)NN(c3ccc(C)c(Cl)c3)C2=O)cc([N+](=O)[O-])c1O | nt | i | nt | nt | nt | i
COc1cc(CN2CCC(C(=O)NC3CCCC3)CC2)cc(Br)c1O | i | i | 51 | i | i | i
O=C(c1ccccc1)N1CCN(C(=O)N2CCOCC2)CC1 | i | i | i | i | i | i
Cc1ccccc1NC(C)C(=O)N/N=C/c1c[nH]c2ccccc12 (stereo not drawn) | i | i | i | i | i | i
COc1cc(C(=O)N2CCCC(c3cc(C(=O)NCc4ccc(F)cc4)no3)C2)cc(OC)c1C (stereo not drawn) | nt | nt | nt | nt | nt | i
Cn1cc(/C=N/NC(=O)c2cc3cc(Br)ccc3o2)c2ccccc21 | i | nt | i | nt | nt | i
COc1ccc(NC(C)=O)c([N+](=O)[O-])c1[N+](=O)[O-] | nt | i | nt | nt | nt | i
CCS(=O)(=O)C1=NN2C(=N)/C(=C\c3ccc(SCc4ccco4)o3)C(=O)N=C2S1 | 80 | i | i | i | i | i
CN(C)c1nc(N)nc(-c2cccnc2)n1 | i | i | i | i | i | i
SMILES | Mcl1-Noxa inh | TLR9-MyD88 block | Mcl1 Bid PPI | TLR4 MyD88 comp | Mcl-1 Bim block | NOD2 RIPK2 PPI
COc1cc(Cl)c(C)cc1NC(=O)CCCn1c(=O)oc2ccccc21 | i | i | 95 | i | i | i
O=C1NN(c2ccccc2)C(=O)C1=Cc1ccccc1O | nt | i | nt | nt | nt | i
CC1(C)Cc2c(C#N)c(N3CCN(C(=O)c4ccco4)CC3)nc(-c3ccco3)c2CS1 | 53 | i | i | i | i | i
Cc1ccc(-c2nnc(N3CC(C)OC(C)C3)c3ccccc23)cc1 (stereo not drawn) | i | i | 91 | i | i | i
Cc1ccc(OCC(=O)Nc2ccon2)c([N+](=O)[O-])c1 | nt | i | nt | nt | nt | i
Cn1cnnc1SCC(=O)Nc1cccc(S(=O)(=O)N2CCCCCC2)c1 | i | i | i | i | i | i
CC(C)CNC(=O)C(=O)NNC(=O)C1CCCCC1 | i | i | i | i | i | i
CCN(CC)CCOC(=O)c1ccc(N/C=C(/C#N)c2nc(-c3ccc(OC)cc3)cs2)cc1 | i | i | i | nt | nt | i
CCN(CC)c1ccc(NC(=O)OC)cc1 | 68 | i | i | i | i | i
COc1cc(OC)c2c(OC)cccc2n1 | i | i | i | i | i | i
COCc1cccc(-c2csc(C(O)c3cccc(OC)c3)n2)c1 (stereo not drawn) | nt | nt | nt | nt | nt | i
Cc1ccc(Nc2c([N+](=O)[O-])ccc3nonc23)cc1C | nt | i | nt | nt | nt | i
Cc1c(Cc2ccccc2)c(NCCN(C)C)n2c(nc3ccccc32)c1C#N | 79 | i | i | nt | nt | i
Cc1ccc2cc(/C=N/NC(=O)c3ccccc3O)c(Cl)nc2c1 | 64 | i | i | i | i | i
O=C(NC(C(=O)N/N=C/c1cc([N+](=O)[O-])ccc1O)c1n[nH]c(=O)c2ccccc12)c1ccccc1 (stereo not drawn) | nt | i | nt | nt | nt | i
CN(C(=O)CC1C(=O)NCCN1Cc1ccccc1C(F)(F)F)C1CCOCC1 (stereo not drawn) | nt | i | nt | nt | nt | i
COc1cc(CN2CCC(C(=O)N3CCC(C)CC3)CC2)cc(Br)c1O | i | i | i | i | i | i
COc1ccc(-c2nn(CCC(=O)O)cc2/C=C2\SC(N)=NC2=O)cc1OC | 90 | i | i | i | i | i
CC(NC(N)=O)C(=O)Nc1ccc(Cl)c(S(=O)(=O)Nc2ccc(Br)cc2)c1 (stereo not drawn) | 57 | i | i | i | i | i
Cc1cccc(N2C(=O)/C(=C/c3ccccn3)SC2=S)c1 | i | nt | i | nt | nt | i
CN1C2C=C3C(C#N)=C(N)C(C#N)(C#N)[C@@H](c4ccsc4)[C@@H]3C1CC2 (stereo partly drawn) | i | nt | i | i | 53 | nt
O=C(/C=C/c1ccc(Br)cc1)NC(=S)Nc1ccc(S(=O)(=O)Nc2nccs2)cc1 | 52 | i | 58 | i | i | i
Cc1nc(NC(=O)c2ccc(Cl)cc2)sc1-c1csc(Nc2cccc(F)c2)n1 | 51 | nt | i | i | i | nt
C#CCn1c(=NC(=O)c2ccc(Br)s2)sc2cc(NC(C)=O)ccc21 | i | i | 58 | i | i | i
Cc1cc(C)cc(N(C(C)C(=O)N2CCOCC2)S(C)(=O)=O)c1 (stereo not drawn) | i | nt | 53 | i | i | i
O=[N+]([O-])c1cccc(COc2ncnc3cc([N+](=O)[O-])ccc23)c1 | 53 | i | i | nt | nt | i
O=C1NN(c2ccc(Cl)c(Cl)c2)C(=O)/C1=C/c1ccc(-c2ccccc2C(=O)O)o1 | nt | i | nt | nt | nt | i
C=CCN(C(=O)c1ccc2snnc2c1)c1ccccc1 | nt | i | nt | nt | nt | i

Screening data as filed in PubChem.
